High-throughput results (PubChem BioAssay)
Pol eta inh-1 = qHTS for Inhibitors of Polymerase Eta | recombinant Pol eta, fluorescent DNA replication assay | Potency, µM (titrated, usually from 114 µM), inactives show top-dose activity change, negative = inhibition, actives largely listed as inhibitors | hit rate 1.2% among 390,000 | DNA polymerase eta (Homo sapiens), Q9Y253; also: potency is read from the fitted curve at half-maximal effect; % is scaled to controls: 0 for no effect and ±100 for the full control effect
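Fluorescent replication assay: 50 nM final substrate added after a 15 min room-temperature compound preincubation with 10 nM enzyme. Signal taken at 0 min and again at 10 min.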
Pol beta inh = qHTS Assay for Inhibitors of DNA Polymerase Beta. P06746. Pol beta primer extension/strand displacement, fluorescence kinetic. Potency, µM (titrated, usually from 114 µM), for the others: at the top dose activity change, negative = inhibition, most hits filed as inhibitors. hit rate 1.3% among 340,000. AID 485314, 2010; also: potency is read from the fitted curve at half-maximal effect; % is scaled to controls: 0 for no effect and ±100 for the full control effect
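Pol beta (10 nM) was preincubated with compound for 15 min at room temperature. The reaction was then started with 50 nM substrate and read immediately and after a further 10 min at room temperature.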
POLI inh = qHTS for Inhibitors of Polymerase Iota; DNA polymerase iota (Homo sapiens), Q9UNA4; Pol iota fluorescent replication assay, 10 min; Potency, µM (top dose mostly 115 µM), inactives show at the top dose activity, negative = inhibition, actives largely listed as inhibitors; hit rate 1% among 390,000; also: potency is read from the fitted curve at half-maximal effect
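Pol iota at 10 nM preincubated 15 min with compounds at room temperature; reaction started with fluorescent substrate, 50 nM final. Fluorescence read kinetically at 0 and 10 min; buffer-only wells as negative control.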
PI5P4Ka inh = qHTS for Inhibitors of phosphatidylinositol 5-phosphate 4-kinase (PI5P4K). Phosphatidylinositol 5-phosphate 4-kinase type-2 alpha (Homo sapiens), P48426. PI5P4Kalpha enzyme, ADP-Glo luminescence, 60 min; active compounds read low. max response, %. hit rate 1.2% among 330,000; active = max response of -50% or lower; inconclusive = between -30% and -50%; inactive = -30% or higher; also: value at the top dose of about 77 µM; % is scaled to controls: 0 for no effect and ±100 for the full control effect
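qHTS, 1536-well: enzyme/substrate mix, compound by pin tool, 5 microM ATP final; RT 60 min; ADP-Glo reagents 1 (45 min) then 2 (30 min); luminescence.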
Pol kappa inh-1 = qHTS for Inhibitors of Polymerase Kappa; Potency, µM (highest dose often 107 µM), inactives show at the highest dose activity, negative = inhibition, most hits filed as inhibitors; purified Pol kappa, fluorescent DNA synthesis assay, 10 min; hit rate 0.53% among 400,000; DNA polymerase kappa (Homo sapiens), Q9UBT6; also: potency is read from the fitted curve at half-maximal effect; % is scaled to controls: 0 for no effect and ±100 for the full control effect
Target sequence (Q9UBT6 whole entry, looked up): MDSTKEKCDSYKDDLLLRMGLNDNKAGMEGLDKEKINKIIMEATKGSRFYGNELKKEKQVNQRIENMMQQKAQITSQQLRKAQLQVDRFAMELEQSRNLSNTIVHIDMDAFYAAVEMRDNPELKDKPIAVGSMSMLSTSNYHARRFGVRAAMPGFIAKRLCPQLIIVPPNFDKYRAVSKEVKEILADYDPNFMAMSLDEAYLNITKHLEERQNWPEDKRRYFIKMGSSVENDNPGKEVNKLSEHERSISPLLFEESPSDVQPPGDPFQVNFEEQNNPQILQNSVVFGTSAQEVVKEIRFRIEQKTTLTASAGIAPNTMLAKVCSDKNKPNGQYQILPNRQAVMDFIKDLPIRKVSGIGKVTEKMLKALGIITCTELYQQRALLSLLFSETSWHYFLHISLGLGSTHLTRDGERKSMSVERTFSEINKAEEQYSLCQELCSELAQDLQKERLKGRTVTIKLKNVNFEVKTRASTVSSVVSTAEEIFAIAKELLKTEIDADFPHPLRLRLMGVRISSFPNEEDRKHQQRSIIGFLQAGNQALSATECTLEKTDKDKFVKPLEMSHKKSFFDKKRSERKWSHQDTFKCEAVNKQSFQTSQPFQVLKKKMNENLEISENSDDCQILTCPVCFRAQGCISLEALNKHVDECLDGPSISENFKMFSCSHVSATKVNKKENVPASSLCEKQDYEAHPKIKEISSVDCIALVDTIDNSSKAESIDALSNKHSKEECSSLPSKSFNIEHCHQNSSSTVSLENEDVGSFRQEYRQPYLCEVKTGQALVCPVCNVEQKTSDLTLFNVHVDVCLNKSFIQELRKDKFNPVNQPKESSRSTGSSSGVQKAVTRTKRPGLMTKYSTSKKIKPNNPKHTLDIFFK
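Activity was followed as the change in fluorescence between reads at 0 and 10 min after starting the reaction with 50 nM substrate. Beforehand, 10 nM polymerase had been preincubated with compound for 15 min at room temperature.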
PI4K2A block = qHTS for small molecular inhibitors of PI4K2A | activity change, negative = inhibition, % at 76.9 µM | AID 1346378, 2018 | hit rate 0.13% among 420,000 | purified PI4K2A, ADP-Glo luminescence, 1 h; active compounds read low; in the data active = activity change below about -50%; inconclusive = mostly about -30% to -49%;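 also: -100% = wells without enzyme as full effect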
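Compounds are screened against recombinant PI4K2A using PI as substrate and ATP, the latter dispensed at 300 microM. Reactions run one hour at ambient temperature before ADP-Glo detection; full inhibition defined by wells lacking enzyme.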
TbPGK inh = qHTS for inhibitors of Phosphogylcerate Kinase: Hit Validation Screen | Potency, µM (titrated, usually from 57.5 µM), for the others: at the top dose activity change, negative = inhibition, actives largely listed as inhibitors | shares compounds with Pol kappa inh-1 | hit rate 79% among 500 | TbPGK coupled GAPDH assay, Kinase-Glo luminescence; also: potency is read from the fitted curve at half-maximal effect; % is scaled to controls: 0 for no effect and ±100 for the full control effect; nearly all actives have a fitted effect of over 65% in size
POLI cherry-pick = qHTS for Inhibitors of Polymerase Iota: Confirmatory Assay for Cherry-picked Compounds | shares compounds with Pol kappa inh-1 | Pol iota primer extension, TAMRA/BHQ fluorescence | Potency, µM, actives largely listed as inhibitors | hit rate 77% among 1,500 | AID 720496, 2013; also: potency is read from the fitted curve at half-maximal effect
Pol kappa inh-2 = qHTS for Inhibitors of Polymerase Kappa: Confirmatory Assay for Cherry-picked Compounds | purified Pol-kappa, fluorescent strand-displacement substrate | Potency, µM, actives largely listed as inhibitors | hit rate 76% among 920 | AID 720501, 2013 | shares compounds with Pol eta inh-1; also: potency is read from the fitted curve at half-maximal effect
Pol eta inh-2 = qHTS for Inhibitors of Polymerase Eta: Confirmatory Assay for Cherry-picked Compounds. shares compounds with Pol eta inh-1. Pol eta primer extension, TAMRA/BHQ fluorescence, 10 min. Potency, µM, most hits filed as inhibitors. hit rate 64% among 2,600; also: potency is read from the fitted curve at half-maximal effect
* hit, by the source's call; ? = inconclusive; . = no result given; ! = not active in a repeat; [ ] = another dose, or the depositor's remark. Rows were chosen to be rich in hits. Some 2.8% of all compounds tested hit in one or more screens of this group. Unless noted, calls follow the shape of the dose curve; as a rule, active = well fitted curve in the direction sought with a large enough effect; inconclusive = small, poorly fitted or top-dose-only effect, or another doubt; inactive = no such curve, though single readings can be large; an effect the other way counts as inactive or inconclusive.

SMILES	Pol eta inh-1	Pol beta inh	POLI inh	PI5P4Ka inh	Pol kappa inh-1	PI4K2A block	POLI cherry-pick	Pol eta inh-2	others
O=C(O)CCCCCN1C(=O)/C(=C\c2cn(-c3ccccc3)nc2-c2cccs2)SC1=S	45µM*	-68%	?	0	?	-1	34*	?
CN(C)c1ccc(CNc2nc(-c3ccco3)nn2S(=O)(=O)c2ccc(Cl)cc2)cc1	3%	0%	47%	.	-17%	-1	.	.
Cc1ccc(NC(=O)CN2C(=O)N/C(=C/c3ccccc3OCc3cccc(C(=O)O)c3)C2=O)cc1	25µM*	35µM*	20µM*	-29	?	-20	42*	?	TbPGK inh=16µM*
N#C/C(=C\c1ccc(O)c(O)c1)C(=O)c1ccc(O)c(O)c1	0.13µM*!	0.063µM*	1.1µM*	-60*	0.34µM*	-11	0.75*	0.67*	TbPGK inh=0.33µM*;Pol kappa inh-2=0.38*
C=C(C)C(=O)Nc1cccc(C2=NOC3(C2)C[C@@H](C(N)=O)N(C(=O)CC(c2ccccc2)c2ccccc2)C3)c1 (stereo partly drawn)	4µM*	13µM*	?	?	35µM*	-5	75*	30*	TbPGK inh=3.3µM*
COc1cc(NC(=O)c2noc3c2CCC3)c(OC)cc1Cl	18µM*	10µM*	?	.	32µM*	9	38*	38*
O=C(O)c1ccc(-n2cccc2/C=C2/SC(=O)N(CC(=O)N3CCCC3)C2=O)cc1	1.8µM*	2µM*	3.5µM*	-59*	7.1µM*	-12	5.3*	6.7*	TbPGK inh=5.8µM*
O=C(Nc1ccc(NC(=O)c2cccc([N+](=O)[O-])c2)cc1)c1cccc([N+](=O)[O-])c1	2%	2%	25%	0	-16%	-3	.	.
COc1ccccc1C(=O)NCC(c1cccs1)N1CCc2ccccc21 (stereo not drawn)	-12%	.	-2%	3	-7%	1	.	.
COc1ccc(NC(=O)COC(=O)CN2C(=O)NC(C)(C)C2=O)cc1	-6%	.	2%	4	-21%	5	.	.
C=C(C)C(=O)Nc1cccc(C2=NOC3(C2)C[C@H](C(N)=O)N(C(=O)c2ccccc2C(=O)c2ccccc2)C3)c1 (stereo partly drawn)	5.6µM*	8.9µM*	45µM*	-26	?	-10	47*	19*
CC(=O)c1cccc(NC(=O)CCc2nnc3ccc(NCc4ccco4)nn23)c1	?	?	6%	-19	0%	-5	?	.
Cc1ccc(CN2C(=O)N/C(=C\c3cccn3-c3cccc(C(=O)O)c3)C2=O)cc1	8.9µM*	8.9µM*	14µM*	?	50µM*	-25	21*	27*
O=C(O)c1ccc(-n2cccc2/C=C2/NC(=O)N(c3ccccc3)C2=O)cc1	2.8µM*	?	3.2µM*	?	22µM*	-9	3.4*	5.4*	TbPGK inh=5.8µM*
COc1ccc(Cl)cc1NC(=O)c1c(NCc2ccc(C)o2)sc2c1CCCCC2	?	-2%	?	.	-7%[60.1 µM]	-12	.	?	Pol kappa inh-2=?
Cc1coc2ccccc2c1=O	.	.	.	.	.	1	.	.
COc1ccccc1CN1C(=O)CN(C2CCCCCC2)C(=O)C1c1ccc(C)cc1 (stereo not drawn)	-20%	-27%	17%	.	6%[60.1 µM]	-7	.	.
C=C(C)C(=O)Nc1cccc(C2=NOC3(C2)C[C@@H](C(N)=O)N(C(=O)/C=C/C=C/C)C3)c1 (stereo partly drawn)	3.2µM*	2.5µM*	22µM*	-50*	28µM*	-27	?	17*	TbPGK inh=0.73µM*
CCOc1cc(/C=N/N=C2/NC(=O)C(CC(=O)O)S2)ccc1OCc1ccc(Cl)cc1Cl (stereo not drawn)	32µM*	22µM*	?	-63*	?	-13	75*	76*	Pol kappa inh-2=75*
O=C1c2cccnc2-c2ncccc21	-9%	0%	13%	1	-5%	3	.	.
CCOc1ccc(C(=O)NCCc2csc(-c3cccc(C)c3)n2)cc1	-15%	?	-7%	.	-3%[60.1 µM]	-2	.	.
O=C(CSc1nc(-c2cccc(Cl)c2)nc2cc(=O)[nH]n12)Nc1ccccc1	50µM*	20µM*	?	.	-35%	-3	60*	85*
COc1cccc(S(=O)(=O)N(C)C[C@@H]2OCc3cnnn3CCCC(=O)N([C@H](C)CO)C[C@@H]2C)c1	-26%	.	.	1	.	-2	.	.
CCNC(=O)c1ccc(CSc2nc3cccnc3n2Cc2ccc(OC)cc2)cc1	-6%	4%	-9%	.	-7%	1	.	.
